FUS suppressor: suppressors of FUS proteinopathy in yeast; AID 1347120; Potency, µM (titrated, usually from 76.6 µM), most hits filed as activators; S. cerevisiae FUS-expressing, growth rescue, OD600, 24 h; 390,000 tested, 0.24% active;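 also: plate controls were DMSO vehicle for no effect and reference control for full effect; nearly all actives have a fitted effect of over 55% in size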
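Quantitative HTS measuring growth restoration of FUS-toxic yeast. Galactose-induced cells (OD 0.005) were exposed 24hr at 30C to compounds at several concentrations, then absorbance at 600 nm was recorded.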
TDP-43 yeast inh: inhibitors of TDP-43 toxicity in yeast. 410,000 tested, 1.8% active. TDP-43 expressing yeast growth rescue, BacTiter-Glo, 24 h. Potency, µM (series often up to 46.1 µM), for the others: top-dose growth rescue (activation), most hits filed as activators; also: % of control where 0% means no effect; nearly all actives have a fitted effect of over 50% in size
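Yeast cells expressing TDP-43 under galactose induction are exposed to compounds for 24 hr at 30 deg C. BacTiter-Glo luminescence measures growth, so protective compounds score as activators.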
aSyn rescue: inhibitors of alpha-synuclein toxicity in yeast | Yeast expressing alpha-synuclein, growth rescue, BacTiter-Glo, 24 h | Potency, µM (highest dose often 46.1 µM), inactives show at the highest dose growth rescue (activation), hits mostly activators | 370,000 tested, 0.14% active | AID 652106; also: % of control where 0% means no effect; nearly all actives have a fitted effect of over 65% in size
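Screening used galactose-induced yeast with toxic alpha-synuclein levels, exposed to compound for 24 hr at 30 deg C. Cell growth, read with BacTiter-Glo luminescence, gave the measured signal.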
Abeta rescue: compounds reversing amyloid beta toxicity in yeast | yeast expressing A-beta42, growth rescue, OD600, 48 h; response scale: 0% DMSO, 100% iron-clioquinol control | Potency, µM (highest dose often 46.1 µM), most hits filed as activators | 410,000 tested, 0.063% active; also: nearly all actives have a fitted effect of over 55% in size
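Growth rescue measured by 600 nm absorbance after 48 h yeast culture at 30 C with compound. Values normalized between DMSO and an equimolar ferric chloride plus clioquinol control.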
* = called active by the depositor. Shown are actives, neighbours in structure and some others; about 2.1% of the full set was active somewhere. Calls follow the shape of the dose curve; as a rule, active = well fitted curve in the direction sought with a large enough effect; inconclusive = small, poorly fitted or top-dose-only effect, or another doubt; inactive = no such curve, though single readings can be large; an effect the other way counts as inactive or inconclusive. Potency is read from the fitted curve at half-maximal effect.

For Cc1ccc(Nc2nc(N/N=C/c3c[nH]c4ccccc34)nc(N3CCOCC3)n2)cc1 the results were FUS suppressor inconclusive, TDP-43 yeast inh inconclusive, aSyn rescue 19% and Abeta rescue inconclusive.
CC(=O)c1cnc2nc(SCc3ccc(Cl)cc3)nn2c1C was read as FUS suppressor inactive, TDP-43 yeast inh 14µM*, aSyn rescue 12% and Abeta rescue inactive.
`Cc1cc2c(cc1C)-c1nnnn1C(N1CCC(Cc3ccccc3)CC1)C(=O)N2` (stereo unspecified) gave FUS suppressor inactive, TDP-43 yeast inh 25µM*, aSyn rescue 0% and Abeta rescue inactive.
COc1ccc(CCNC(=S)NC(=O)c2cccc([N+](=O)[O-])c2)cc1OC was read as TDP-43 yeast inh 13µM*, aSyn rescue -1% and Abeta rescue inactive.
For CN1CCCN(C(=O)Cc2c(Cl)cccc2Cl)c2nc3ccccc3nc21 the results were FUS suppressor inactive, TDP-43 yeast inh 22µM*, aSyn rescue 8% and Abeta rescue inactive.
CCOC(=O)C1(Cc2ccccc2)CCN(Cc2ccc(C(F)(F)F)cc2)CC1 was read as FUS suppressor inactive.
Screening CCC[C@H]1[C@@H](NC(=O)NCC)CC[C@@]23CCCN2C(=O)CCC[C@@H]13 returned FUS suppressor inactive.
`CC(=O)c1sc(Nc2cccc(C)c2)nc1C` gave FUS suppressor inactive, TDP-43 yeast inh 7.1µM*, aSyn rescue 0% and Abeta rescue inactive.
Screening O=C(NCc1cccs1)c1cccc2c(-c3ccc(F)c(F)c3)coc12 returned FUS suppressor inactive, TDP-43 yeast inh inconclusive, aSyn rescue -1% and Abeta rescue inactive.
For Cc1cccc(C(C)Nc2ccc([N+](=O)[O-])cn2)c1 (stereo unspecified) the results were FUS suppressor inactive, TDP-43 yeast inh 18µM*, aSyn rescue 0% and Abeta rescue inactive.
CC(=O)N1c2ccccc2C(=O)C1N1CCN(c2ccccc2F)CC1 (stereo unspecified) was read as FUS suppressor inactive, TDP-43 yeast inh 35µM* and Abeta rescue inconclusive.
`CC(C)C[C@H]1COc2cc(N3CCSCC3)ccc2S(=O)(=O)N1C` gave FUS suppressor inactive.
For COC(=O)c1cccc(NC(=O)c2ccc(OC)c(Cl)c2)c1 the results were FUS suppressor inactive, TDP-43 yeast inh 11µM*, aSyn rescue 2% and Abeta rescue inactive.
For CCCN1CCN(CCCNC(=O)c2cnn(-c3ccc(F)cc3)c2-n2cccc2)CC1 the results were FUS suppressor inactive, TDP-43 yeast inh 23%, aSyn rescue -1% and Abeta rescue inactive.
CCC1=C[C@@H]2CN(C1)Cc1c([nH]c3ccccc13)[C@@](C(=O)OC)(c1cc3c(cc1OC)N(C)[C@H]1[C@@](O)(C(=O)OC)[C@H](OC(C)=O)[C@]4(CC)C=CCN5CC[C@]31[C@@H]54)C2 was read as aSyn rescue 2%.
O=C(c1ccco1)N1CC2(CC(c3ccc(Cl)cc3)=NO2)CN1Cc1ccc(Br)cc1 (stereo unspecified) was read as FUS suppressor inactive, TDP-43 yeast inh 32µM*, aSyn rescue 12% and Abeta rescue inactive.
O=C(/C=C/c1ccc2c(c1)OCCCO2)c1ccccc1O was read as TDP-43 yeast inh 13µM*, aSyn rescue -37% and Abeta rescue inactive.
`C/C(=N\Nc1cc(-c2ccccc2)nc(-c2ccccc2)n1)c1ccc(O)c(C)c1` gave FUS suppressor inactive, TDP-43 yeast inh 16µM*, aSyn rescue 4% and Abeta rescue inactive.
For N#Cc1ccc(-c2ccco2)nc1SCc1ccccc1 the results were FUS suppressor inactive, TDP-43 yeast inh 15%, aSyn rescue 0% and Abeta rescue inactive.
For CCCCNC(=O)C1(C(=O)c2ccc(OC)cc2)CC(c2ccccc2C(F)(F)F)=NO1 (stereo unspecified) the results were FUS suppressor inactive.
For O=C(Cc1ccc(OCCC2CCCCC2)cc1)NO the results were aSyn rescue 5.6µM*.
For CC(=O)Nc1ccc(Nc2ncnc3c2c(-c2ccccc2)cn3-c2ccc(C)c(Cl)c2)cc1 the results were FUS suppressor inconclusive, TDP-43 yeast inh 16µM* and Abeta rescue inactive.
For COc1cc2ccccc2cc1C(=O)OCC(=O)Nc1ccc(Br)cc1 the results were aSyn rescue 3%.
CCn1c2ccccc2c(=O)c2ccccc21 was read as FUS suppressor inactive, TDP-43 yeast inh 13µM*, aSyn rescue 9% and Abeta rescue inactive.
CSc1ccccc1NC(=O)c1cc(C)on1 was read as FUS suppressor inactive, TDP-43 yeast inh 1%, aSyn rescue -3% and Abeta rescue inactive.
For CC(C)NC(=S)NC(=O)c1ccc(-c2ccccc2)cc1 the results were FUS suppressor inactive, TDP-43 yeast inh 18µM*, aSyn rescue -17% and Abeta rescue inactive.
For COc1ccc(C(=O)CSc2nc3ccccc3n2CC(=O)NC(C)(C)C)cc1 the results were FUS suppressor inactive, TDP-43 yeast inh 0%, aSyn rescue 14µM* and Abeta rescue inactive.
CCCCNC(=O)O[C@H]1CC[C@@]23CCCN2C(=O)CCC[C@H]3C1 was read as FUS suppressor inactive.
`CC(C)(C)CCN1C[C@@H]2C(CNC(=O)c3cc(Cl)cc(Cl)c3)[C@@H]2C1` (stereo partly specified) gave FUS suppressor inactive.
`O=C(CN1CCN(c2nc(-c3ccccc3)cs2)CC1)Nc1ccc(Cl)cc1` gave FUS suppressor inactive.
Screening Cc1nc(=S)c2ccccc2[nH]1 returned FUS suppressor inactive, TDP-43 yeast inh 14%, aSyn rescue -1% and Abeta rescue inactive.
`Cn1nc(C(=O)N2CCN(c3ccccc3)CC2)c2c1-c1ccccc1SC2` gave FUS suppressor inactive, TDP-43 yeast inh inconclusive and Abeta rescue inactive.
Screening Cc1ccc(OCCn2cc(C(=O)c3ccco3)c3ccccc32)cc1C returned FUS suppressor inactive, TDP-43 yeast inh 12% and Abeta rescue inactive.
For Brc1cc2c(cc1Br)OCCOCCOCCO2 the results were FUS suppressor inactive, TDP-43 yeast inh 20µM*, aSyn rescue 0% and Abeta rescue inactive.
`COC(=O)c1ccccc1NC(=O)c1noc2c1CSc1ccccc1-2` gave FUS suppressor inactive, TDP-43 yeast inh 14% and Abeta rescue inactive.
`CCOC(=O)[C@]12CCCC=C1N(CCCOC)C(=O)[C@@H]2CC(=O)NCC12CC3CC(CC(C3)C1)C2` gave FUS suppressor inactive.
COc1ccc([C@H]2CC(=O)C=C(c3ccccc3OC)C2)cc1OC was read as FUS suppressor inactive, TDP-43 yeast inh 20µM*, aSyn rescue 9% and Abeta rescue inactive.
